Measurements taken from PubChem BioAssay (NCI).
This is part of a sample that, as a whole, favours compounds with a hit. Of some 83,000 tested, about 20% had one in any assay.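 Negative percent growth values reflect cell death: -40 means 40% of the cells present at the start died, and -100 means all died.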 A number with no mark means an inactive call. Active and inactive are the calls of the source. How the source made its calls: active means growth percent below 10; inactive means the rest.

What was measured:
Assay in all cases: NCI-60 one-dose screen, 48 h (100 = growth as untreated, 0 = no growth, -100 = all killed)
Conditions in all cases: 10 µM unless noted
SK-MEL-2 melanoma = test system: SK-MEL-2 melanoma
EKVX NSCLC = test system: EKVX NSCLC
SN12C renal = test system: SN12C renal
UO-31 renal = test system: UO-31 renal
TK-10 renal = test system: TK-10 renal
ACHN renal = test system: ACHN renal
CAKI-1 renal = test system: CAKI-1 renal
A498 renal = test system: A498 renal
CCRF-CEM leukemia = test system: CCRF-CEM leukemia
SR leukemia = test system: SR leukemia
RPMI-8226 leukemia = test system: RPMI-8226 leukemia
OVCAR-8 ovarian = test system: OVCAR-8 ovarian
OVCAR-5 ovarian = test system: OVCAR-5 ovarian
OVCAR-4 ovarian = test system: OVCAR-4 ovarian
SK-OV-3 ovarian = test system: SK-OV-3 ovarian
IGROV1 ovarian = test system: IGROV1 ovarian
OVCAR-3 ovarian = test system: OVCAR-3 ovarian
HS 578T breast = test system: HS 578T breast
NCI/ADR-RES ovarian = test system: NCI/ADR-RES ovarian
MOLT-4 leukemia = test system: MOLT-4 leukemia

SMILES	growth (SK-MEL-2 melanoma)	growth (EKVX NSCLC)	growth (SN12C renal)	growth (UO-31 renal)	growth (TK-10 renal)	growth (ACHN renal)	growth (CAKI-1 renal)	growth (A498 renal)	growth (CCRF-CEM leukemia)	growth (SR leukemia)	growth (RPMI-8226 leukemia)	growth (OVCAR-8 ovarian)	growth (OVCAR-5 ovarian)	growth (OVCAR-4 ovarian)	growth (SK-OV-3 ovarian)	growth (IGROV1 ovarian)	growth (OVCAR-3 ovarian)	growth (HS 578T breast)	growth (NCI/ADR-RES ovarian)	growth (MOLT-4 leukemia)
CC(C)NCCCNC1=C(Cl)C(=O)c2ccccc2C1=O	125%	80.4%	91.7%	81.9%	114%	81.1%	66.7%	88.1%	76.6%	-22.7% (active)	68.4%	56.9%	138%	84.1%	107%	-51.3% (active)	40.8%	27.7%	90.5%	
CC(=O)OC[C@]12CC[C@H]3[C@@H](C[C@H]4O[C@]45CC=CC(=O)[C@]35C)[C@]1(O)CC[C@@]2(O)[C@@](C)(O)C1CC(C)=C(C)C(=O)O1 (some centres not stated)	-22.6% (active)	-14.1% (active)	-39.2% (active)	-18.5% (active)	-55% (active)	-64.1% (active)	-63.7% (active)	-76.2% (active)	-8.89% (active)		-19.6% (active)	7.69% (active)	-24.1% (active)	19.8%	-13.1% (active)	-55.1% (active)	-23.7% (active)	-1.18% (active)	38.9%	7.75% (active)
Nc1cccc(-c2nc3sccn3c2-c2ccnc(NCCCNS(=O)(=O)c3cccc4ccccc34)n2)c1	36.3%	56.7%	39.3%	21.5%	76.5%	31.6%	34.9%	29.8%	16.1%	38.7%	8.33% (active)	23.5%	92.1%	24.6%	63.1%	36.7%	37.6%	44.7%	38.3%	
CCCCCCCC/C=C/CCCCCCCC1=NC(C)(C)CN1C(C)(C)CO	51.3%	66.2%	48.7%	44.5%	62.1%	21.6%	42.3%	88.8%	3.32% (active)		-21.7% (active)	37.1%	65.1%	42.5%	70.3%			65.9%	56%	-22.6% (active)
O=C1/C(=C/c2ccc([N+](=O)[O-])cc2)CN(C(=O)CCN2CCC(=NO)CC2)C/C1=C\c1ccc([N+](=O)[O-])cc1	2.76% (active)	-31.9% (active)	-17.6% (active)	-94.9% (active)	8.77% (active)	-59.2% (active)	-46.3% (active)	-3.11% (active)	-13.3% (active)	8.69% (active)	-34.8% (active)	6.6% (active)	-41.3% (active)	-8.21% (active)	17.3%	-21.2% (active)	-59% (active)	22.8%	7.5% (active)	
C[n+]1c(/C=C/c2c(O)ccc3ccccc23)ccc2ccccc21	29.4%	44.8%	32.4%	22.2%	49.1%	31.6%	35.1%	52.9%	10.2%	-36.2% (active)	3.79% (active)	21.3%	77.3%	28.3%	50.6%	45.2%	-20.5% (active)	55.7%	25.2%	
CCN(CC)CCOc1ccc(/C(=C(/C)c2ccccc2)c2ccc(OC(C)=O)cc2)cc1	121%	95.6%	93.6%	80.4%	111%	111%	90.8%	73.6%	94.3%		100%	112%	98.2%	100%	106%	105%	104%	95.2%	101%	106%
N#C/C(=C1C=C/C(=N/O)C(Cl)=C/1)c1ccc(Cl)cc1	95.1%	93.6%	66.6%	44.9%	51.2%	67.3%	34%	88.1%	7.1% (active)		20.7%	66.3%	129%	88.9%	121%	45.4%	31.7%	87.7%	63.1%	65.9%
Clc1ccc2c(NC3CCC(NC4CCCCC4)CC3)ccnc2c1 (configuration not stated)	55.2%	68.1%	74.1%	56.2%	48.8%	58.2%	47.9%	62.5%	70.2%	-3.32% (active)	39.4%	52.2%	84.4%	50%	73.4%	83.4%	85.3%	67.5%	68%	
COc1ccc(-c2nc3sccn3c2/C=C/C(=O)c2cc(F)cc(F)c2)cc1	74.7%	88%	92.1%	60.5%	164%	65.4%	57.1%	57.6%	19.4%		6.15% (active)	80.7%	102%	66.2%	75.3%		54.7%	75.1%	78%	5.45% (active)
CC(C)(C)NCCC(O)c1cc2c(Cl)cc(Cl)cc2c2cc(C(F)(F)F)ccc12 (configuration not stated)	-69.5% (active)	-63.9% (active)	-80.1% (active)	-88.8% (active)	-85.7% (active)	-75.9% (active)	-68.2% (active)	16.5%	-50.7% (active)		-40% (active)	-81.1% (active)	-83.2% (active)		15.6%	-63.2% (active)	-88.7% (active)	-56.9% (active)	-80% (active)	-61.9% (active)
Cc1ccc(-c2nc(C#N)c(S(=O)(=O)n3nc(-c4ccccc4)cc3N)o2)cc1	99.4%	99%	90.2%	92%	18.1%	25.3%	-41.1% (active)	126%	4.2% (active)		83.4%	90.4%	106%	114%	94.8%	101%	17.7%	95.6%	94.9%	1.21% (active)
COC(=O)c1nc(-c2ccccc2)oc1S(=O)(=O)N1CCN(c2cccc(Cl)c2)CC1	90%	93.4%	74.5%	62.9%	89.4%	84.8%	32.6%	111%	4.91% (active)		36.6%	76.3%	81.9%	103%	92.9%	77.8%		85.7%	89.2%	39.3%
COc1ccc(Nc2nc(N)nc3c2CCN(Cc2ccc(OC)cc2OC)C3=O)cc1	93.7%	81.5%	70.7%	60.3%	84.8%	80.7%	92.9%	76.8%	86.1%		41.9%	82.6%	72.5%	91.2%	90.5%		88%	82.7%	93.4%	80.7%
O=[N+]([O-])c1ccc(-c2cn(-c3ccccc3)c(-c3ccccc3)n2)cc1	74.8%	88.7%	77.6%	55%	108%	95.1%	87.7%	82%	27.3%	43.3%	-0.221% (active)	70.6%	95.4%	84.2%	79.1%	64.2%	97.4%	97.5%	85.3%	
CCOC(=O)c1cn2c3c(cccc3c1=O)C(=O)/C(=C/c1cccc(Cl)c1Cl)C2	87.7%	99.3%	94.2%	61.7%	100%	106%	91.6%	99.1%	99.2%		92.4%	95.7%	102%	100%	86.1%	99.7%		100%	101%	102%
